Experiment [1] in a line: qHTS assay to identify small molecule agonists of the vitamin D receptor (VDR) signaling pathway - cell viability counter screen (AID 743224). Further: series mostly up to about 63 µM; nearly all actives have a fitted effect of over 50% in size. In short, it runs like this:
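VDR-bla cells were preincubated 4 h at 37C/5% CO2, then exposed to compounds for 16 h. After the 2 h room-temperature bla FRET read, CellTiter-Glo was added to the same wells and luminescence read after 30 min.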
(Quantitative high-throughput screening tests each substance at several concentrations.)

Experiment [2] in a line: qHTS assay to identify small molecule antagonists of the vitamin D receptor (VDR) signaling pathway - cell viability counter screen (AID 743225). Further: nearly all actives have a fitted effect of over 50% in size. In short, it runs like this:
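VDR-UAS-bla HEK 293T cells were plated and incubated 4 h at 37C, then dosed with compound plus 3 nM (final) 1-alpha,25-dihydroxyvitamin D3 for 16 h. After the 2 h beta-lactamase read, viability in the same wells was read as CellTiter-Glo luminescence after 30 min at room temperature.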

Experiment [3] is described as follows: qHTS assay to identify small molecule agonists of the NFkB signaling pathway (AID 1159509; active means well fitted curve in the direction sought with a large enough effect in the signal ratio in the repeat runs, not every such curve was filed as active; the % refers to the signal ratio; further: series mostly up to about 61 µM). In short, it runs like this: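 ME-180 NFkB-bla, 2,000 cells/well, overnight plating; cpd pinned in DMSO, 5 h 37 C; B/G FRET substrate 1.5 h RT; ex 405, em 460/530 nm.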
A short description of experiment [4]: qHTS assay to identify small molecule agonists of the NFkB signaling pathway - cell viability counter screen (AID 1159515; calls by dose curve; further: nearly all actives have a fitted effect of over 55% in size; further: potency means the concentration at half of the fitted maximal effect). In short, it runs like this:
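NFkB-bla ME-180 cells, 2,000/well, were plated overnight at 37 C, 5% CO2, then exposed to compounds in DMSO for 5 hr. After the bla FRET read, CellTiter-Glo was added to the same wells; luminescence was read after 30 min at room temperature.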

Experiment [5] is described as follows: qHTS assay to identify small molecule agonists of the endoplasmic reticulum stress response signaling pathway (AID 1159516; active means well fitted activation curve with a large enough effect in the signal ratio in the repeat runs, not every such curve was filed as active; the % refers to the signal ratio). In short, it runs like this:
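CellSensor ESRE-bla HeLa cells, carrying a beta-lactamase reporter driven by the ER stress response element, were plated overnight and exposed to compounds for 5 hr at 37 C. Reporter activity was read as FRET substrate fluorescence after 2 hr at room temperature.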

Experiment [6] is described as follows: qHTS assay to identify small molecule antagonists of the retinoid-related orphan receptor gamma (ROR-gamma) signaling pathway - cell viability counter screen (AID 1159520). Further: nearly all actives have a fitted effect of over 50% in size. Further: potency means the concentration at half of the fitted maximal effect. In short, it runs like this: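 Tet-on ROR gamma CHO cells were given compounds for 2 hr, then doxycycline hyclate at 1 uM final, and incubated 16 hr at 37 C. Viability was measured as ATP content by CellTiter-Glo luminescence.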

Experiment [7] in a line: qHTS assay to identify small molecule agonists of the AP-1 signaling pathway - cell viability counter screen (AID 1159525; calls by dose curve; further: nearly all actives have a fitted effect of over 55% in size). In short, it runs like this:
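AP-1-bla ME-180 cells in Opti-MEM with 0.5% dialyzed FBS, compound exposure 5 h at 37 C in 15-point titration. Viability read in the same wells as ATP content by CellTiter-Glo luminescence, normalised to tetra-n-octylammonium bromide and DMSO controls.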

Experiment [8] in a line: qHTS assay to identify small molecule agonists of the AP-1 signaling pathway (AID 1159526; calls by dose curve).
Experiment [9] deals with Retinoic acid receptor RXR-alpha (Homo sapiens) (UniProt P19793). The experiment can be described thus: qHTS assay to identify small molecule agonists of the RXR signaling pathway (AID 1159527; calls by dose curve; further: nearly all actives have a fitted effect of over 35% in size). In short, it runs like this: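 GeneBLAzer RXR-alpha-UAS-bla HEK 293T cells in 2% charcoal-stripped FBS medium were exposed to compounds for 16 hr at 37 C in agonist mode. Beta-lactamase reporter read as 460/530 nm FRET ratio after 2 hr substrate loading.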

Experiment [10] is described as follows: qHTS assay to identify small molecule agonists of the RXR signaling pathway - cell viability counter screen (AID 1159529). Further: series mostly up to about 77 µM; nearly all actives have a fitted effect of over 50% in size. In short, it runs like this: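 RXR-alpha-UAS-bla HEK 293T cells in medium with 2% charcoal-stripped FBS were pre-incubated 5 hr, then compound-treated 16 hr at 37 C. Viability was read by CellTiter-Glo luminescence in the same wells as the beta-lactamase assay, with tetraoctyl ammonium bromide as positive control.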

The nature of experiment [11]: qHTS assay to identify small molecule antagonists of the retinoid acid receptor (RAR) signaling pathway - cell viability counter screen (AID 1159551). Further: nearly all actives have a fitted effect of over 35% in size. In short, it runs like this: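 C3RL4 cells were seeded overnight at 37 C, then treated with compounds plus 1 uM (final) retinol for 6 h at 37 C. Viability was read as ATP by CellTiter-Glo luminescence after 30 min at room temperature.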

Experiment [12] is described as follows: qHTS assay to identify small molecule antagonists of the retinoic acid receptor (RAR) signaling pathway (AID 1159552; further: nearly all actives have a fitted effect of over 50% in size; further: potency means the concentration at half of the fitted maximal effect). In short, it runs like this:
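Retinol signaling pathway inhibitors screened in C3RL4 RARE-luciferase reporter cells seeded overnight at 37 C, then compounds added with 1 uM (final) retinol as pathway substrate. After 6 hr at 37 C, luciferase luminescence read after 30 min at room temperature.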

A short description of experiment [13]: qHTS assay to identify small molecule agonists of the retinoic acid receptor (RAR) signaling pathway (AID 1159553). In short, it runs like this:
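C3RL4 cells carrying a RARE luciferase reporter were plated overnight at 37 C, then exposed to compounds in DMSO for 6 hr at 37 C and 5% CO2. Luminescence was read 30 min after luciferase reagent addition at room temperature.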

Experiment [14] deals with Nuclear receptor ROR-gamma (Homo sapiens) (UniProt P51449). In words: qHTS assay to identify small molecule antagonists of the retinoid-related orphan receptor gamma (ROR-gamma) signaling pathway (AID 1159521). In short, it runs like this: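 Tet-on ROR-gamma CHO cells with ROR response element-luciferase reporter; compounds added 2 hr before 1 uM doxycycline induction, then 16 hr at 37 C. Antagonism scored as decreased ONE-Glo luminescence.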

Records with an inconclusive call do not appear. Activity calls are given as the source filed them. Unless noted, the call rests on the fitted dose curve; in most records, active means well fitted curve in the direction sought with a large enough effect in the repeat runs; inconclusive means weak or mixed curves; inactive means no such curve, though single readings can be large; an effect the other way counts as inactive or inconclusive.

Among the data in PubChem BioAssay (Tox21) are Potency and outcome values, retold here.

Sequence of Retinoic acid receptor RXR-alpha (Homo sapiens) (P19793 whole entry, looked up): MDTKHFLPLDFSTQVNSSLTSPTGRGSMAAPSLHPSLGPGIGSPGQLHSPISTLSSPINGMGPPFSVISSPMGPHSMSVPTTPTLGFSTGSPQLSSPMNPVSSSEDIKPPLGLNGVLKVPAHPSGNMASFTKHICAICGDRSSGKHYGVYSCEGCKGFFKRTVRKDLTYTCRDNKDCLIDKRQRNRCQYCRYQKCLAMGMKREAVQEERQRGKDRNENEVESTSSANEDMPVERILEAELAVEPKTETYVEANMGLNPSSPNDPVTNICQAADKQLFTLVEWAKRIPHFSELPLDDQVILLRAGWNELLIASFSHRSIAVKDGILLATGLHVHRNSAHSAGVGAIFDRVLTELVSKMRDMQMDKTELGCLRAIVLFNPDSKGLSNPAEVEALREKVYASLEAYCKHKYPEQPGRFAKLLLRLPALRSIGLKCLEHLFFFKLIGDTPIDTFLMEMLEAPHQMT

Turning to `O=C1CC[C@@H](C(=O)O)N1`, the Potency entry in experiment [1], in experiment [2], in experiment [4], in experiment [5], in experiment [6] and in experiment [7] was “inactive” in each case. In addition, the Potency result in experiment [9], in [10], in experiment [11], in experiment [12] and in [13] was “inactive” each time. The molecule was called inactive in experiment [3] and in experiment [8].

In the case of `COC(CC(C)CCCC(C)(C)O)OC` (stereo not drawn), the Potency result in experiment [1], in [2], in experiment [4], in [5], in [14] and in experiment [7] was “inactive” throughout. Besides, the Potency entry in experiment [9], in [10], in [11], in experiment [12] and in experiment [13] was “inactive” throughout. Further, the call in [3] and in experiment [8] was inactive.

For `CCOc1ncc(F)c(=O)[nH]1`, the Potency result in experiment [2], in experiment [4], in experiment [5], in experiment [6], in experiment [7] and in experiment [9] was “inactive” in each case. Besides, the Potency entry in experiment [10], in experiment [11] and in experiment [12] was “inactive” throughout. For the same molecule, the result in [3] and in experiment [8] was inactive.

For `COc1cc(C(C)=O)ccc1OCCCN1CCC(c2noc3cc(F)ccc23)CC1`, the Potency entry in experiment [1], in experiment [2], in experiment [4], in experiment [5], in experiment [6] and in experiment [14] was “inactive” throughout. Besides, the Potency entry in [7], in experiment [10] and in [11] was “inactive” each time. For the same molecule, in experiment [3], the outcome was inactive.

Turning to `CC(C)(C)C1(CCc2ccc(Cl)cc2)CO1` (stereo not drawn), the Potency entry in experiment [1], in experiment [2], in experiment [4], in experiment [5], in experiment [6] and in experiment [14] was “inactive” throughout. The Potency result in experiment [7], in experiment [9], in [10] and in experiment [11] was “inactive” in each case. In addition, in experiment [3], the molecule was classed as inactive.

In the case of `CCN(CC)C(=O)/C(C#N)=C/c1cc(O)c(O)c([N+](=O)[O-])c1`, the Potency entry in experiment [1], in experiment [2], in experiment [4], in [5], in experiment [6] and in [7] was “inactive” each time. In addition, the Potency entry in experiment [10], in experiment [11] and in experiment [12] was “inactive” each time. For the same molecule, the result in experiment [3] and in experiment [8] was inactive.

As to `CC(C)N(C)C`, the molecule was called inactive in [3] and in [8]. The Potency result in experiment [4], in [5], in [6], in [7], in experiment [9] and in [10] was “inactive” each time. The Potency result in experiment [11], in [12] and in [13] was “inactive” each time.

As for `CCN(Cc1cccc(S(=O)(=O)O)c1)c1ccc(C(=C2C=CC(=[N+](CC)Cc3cccc(S(=O)(=O)O)c3)C=C2)c2ccccc2S(=O)(=O)[O-])cc1`, the molecule was classed as inactive in [3]. Also, the Potency was 34.8 µM (active) in experiment [4], 9.72 µM (active) in experiment [6] and 13.7 µM (active) in experiment [12]. Moreover, the Potency entry in [5] and in experiment [10] was “inactive” in each case.

As for `C1CCCCC1`, the Potency result in experiment [1], in experiment [2], in [4], in experiment [5], in experiment [6] and in experiment [7] was “inactive” throughout. For the same molecule, the Potency entry in [9], in experiment [10], in experiment [11] and in experiment [12] was “inactive” throughout. Further, the molecule was classed as inactive in [3] and in experiment [8].
